Most compounds without a hit are left out; they make up all but 7.4% or so of the library.
HEK293 viab = cell viability loss counter-screen; 150,000 tested, 0.12% active; HEK-293-SNCA-luc viability, GF-AFC fluorescence, 24 h; AID 1671193; Potency, µM (doses to about 57.1 µM), for inactives: at the highest dose activity change, negative = cytotoxicity, usual class: cytotoxic;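 note: 0% = DMSO-treated cells and -100% = medium-only wells without cells; nearly all actives have a fitted effect of over 30% in size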
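Cytotoxicity counterscreen: after 24 h compound treatment of genome-edited SNCA-luciferase HEK-293 cells, live-cell protease substrate GF-AFC read by fluorescence after 30 min; activity scaled between DMSO (0%) and medium-only (-100%), curves Hill-fitted.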
NPR1 antag = human Npr1 receptor antagonism. Potency, µM (highest dose often 46.3 µM), without a hit: at the highest dose activity change, negative = inhibition, usual class: inhibitors. 76,000 tested, 1.6% active. P16066. HEK293 hNpr1 GloSensor cGMP, ANP-stimulated luminescence; calls by dose curve; note: nearly all actives have a fitted effect of over 60% in size
Target sequence (P16066 whole entry, looked up): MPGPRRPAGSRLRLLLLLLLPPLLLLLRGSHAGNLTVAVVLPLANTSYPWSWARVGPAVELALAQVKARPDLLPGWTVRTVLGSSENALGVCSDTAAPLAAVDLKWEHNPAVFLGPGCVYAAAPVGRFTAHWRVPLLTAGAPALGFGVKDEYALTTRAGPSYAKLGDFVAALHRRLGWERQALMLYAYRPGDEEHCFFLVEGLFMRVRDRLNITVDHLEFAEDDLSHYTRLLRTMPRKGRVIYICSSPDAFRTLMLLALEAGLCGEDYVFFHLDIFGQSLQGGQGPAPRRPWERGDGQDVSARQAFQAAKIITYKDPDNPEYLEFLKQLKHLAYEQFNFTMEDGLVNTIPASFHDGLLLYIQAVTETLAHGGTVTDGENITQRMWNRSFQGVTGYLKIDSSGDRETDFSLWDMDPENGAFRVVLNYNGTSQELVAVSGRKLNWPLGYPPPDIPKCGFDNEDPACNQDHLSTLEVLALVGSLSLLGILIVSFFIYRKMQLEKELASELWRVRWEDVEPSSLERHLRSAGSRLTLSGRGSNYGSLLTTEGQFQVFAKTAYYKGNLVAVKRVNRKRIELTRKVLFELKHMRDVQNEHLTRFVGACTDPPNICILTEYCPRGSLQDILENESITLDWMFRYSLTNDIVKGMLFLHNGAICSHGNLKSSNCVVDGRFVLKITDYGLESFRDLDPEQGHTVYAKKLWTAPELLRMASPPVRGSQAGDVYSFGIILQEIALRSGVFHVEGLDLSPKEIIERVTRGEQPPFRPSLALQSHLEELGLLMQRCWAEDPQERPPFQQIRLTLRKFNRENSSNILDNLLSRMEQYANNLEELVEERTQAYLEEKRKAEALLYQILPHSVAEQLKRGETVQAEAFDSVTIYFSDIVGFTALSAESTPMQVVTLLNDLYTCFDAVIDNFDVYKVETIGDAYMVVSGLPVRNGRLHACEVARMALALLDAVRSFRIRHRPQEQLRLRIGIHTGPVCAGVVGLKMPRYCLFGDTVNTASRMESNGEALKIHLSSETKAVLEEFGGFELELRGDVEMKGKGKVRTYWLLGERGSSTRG
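HEK293 cells stably expressing human Npr1 and cGMP GloSensor pGS-40F, loaded 2 h with 2% GloSensor reagent, given compound 30 min at room temperature. Luminescence read before and 20 min after 0.1 nM hNppA.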
HEK cytotox = cytotoxic compounds in HEK 293 cells | HEK 293 viability, ATP luminescence (CellTiter-Glo), 48-72 h | Potency, µM (series often up to 115 µM), inactives show top-dose activity change, negative = cytotoxicity, most hits filed as inhibitors | 94,000 tested, 6.6% active; note: nearly all actives have a fitted effect of over 60% in size
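qHTS cytotoxicity; HEK 293, 250 cells/well; compound pinned; 48 or 72 hr, 37 degree Celsius, 5% CO2, 95% humidity; CellTiter-Glo, 10 min RT; luminescence (ATP).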
NIH3T3 tox = kills NIH 3T3 cells; Potency, µM (top dose mostly 96.7 µM), inactives show top-dose activity change, negative = cytotoxicity, most hits filed as inhibitors; NIH 3T3 viability, CellTiter-Glo ATP luminescence, 48-72 h; AID 1345082; 94,000 tested, 4.3% active; note: nearly all actives have a fitted effect of over 55% in size
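Cells were seeded at 400 per well, treated with pin-transferred compound, and kept 48 or 72 hr at 37 °C before CellTiter-Glo addition and luminescence imaging of cellular ATP.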
Luciferase inh = blocks purified firefly luciferase enzyme activity | 76,000 tested, 2.5% active | Potency, µM (doses to about 115 µM), most hits filed as inhibitors | P08659 | purified P. pyralis luciferase, luminescence, biochemical; note: nearly all actives have a fitted effect of over 65% in size
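Purified 10nM P. pyralis luciferase with 10uM D-luciferin and 10uM ATP in 50mM Tris acetate pH 7.5, 10mM Mg acetate, 0.01% Tween-20, 0.05% BSA. qHTS titration; luminescence read by CCD imager.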
SNCA expr inh = inhibitors of alpha-synuclein (SNCA) gene expression; HEK-293 SNCA-luciferase knock-in, luminescence, 24 h; Potency, µM (series often up to 57.2 µM), without a hit: top-dose activity change, negative = inhibition, most hits filed as inhibitors; 140,000 tested, 0.17% active;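 note: plate controls were DMSO cells for no effect and cell-free wells for full effect; nearly all actives have a fitted effect of over 45% in size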
Starred values were filed as active, the others as inactive; i = inactive; ? = inconclusive; . = no result given; [ ] = remark or other dose. Unless noted, calls come from the whole dose curve; as a rule, active = well fitted curve in the direction sought with a large enough effect; inconclusive = small, poorly fitted or top-dose-only effect, or another doubt; inactive = no such curve, though single readings can be large; an effect the other way counts as inactive or inconclusive. Unless noted, % is set by controls: 0 for no effect and ±100 for the full control effect; potency is the fitted concentration of half-maximal effect.

SMILES | HEK293 viab | NPR1 antag | HEK cytotox | NIH3T3 tox | Luciferase inh | SNCA expr inh
O=C(O)COc1ccc(-c2nccc3c2C(=O)N(Cc2c[nH]c4ccccc24)CC(COc2ccc(F)cc2F)O3)cc1 (stereo unspecified) | -2% | 3% | i | ? | 45µM* | 7%
Fc1ccc(-c2cnc([C@@H]3COCCN3Cc3cccnc3)[nH]2)c(F)c1 | -4%[87.6 µM] | -11%[70.6 µM] | ? | ? | i | -11%[87.6 µM]
COc1ccc(-c2ccc(C(=O)N3CCN([S+](=O)([O-])c4ccccc4)CC3)cc2)nn1 | . | . | ? | -23% | . | .
Cc1ccc(C(=O)NC2CCN(c3ccc4nnc(-c5ccccc5)n4n3)CC2)cc1 | . | . | ? | -7% | . | .
COC1C(=O)N(c2cccc(F)c2)C12CCN(S(=O)(=O)Cc1ccccc1F)CC2 (stereo unspecified) | 2% | -25% | 40µM* | -18% | i | 3%
CN(C)c1cc(=O)c2ccnc(-c3ccccc3F)c2o1 | 0%[87.6 µM] | 3%[70.6 µM] | ? | 45µM* | i | -13%[87.6 µM]
COc1ccc(Nc2cc(-c3ccccc3OC)nc3c(C)noc23)cc1OC | -11%[87.6 µM] | -17%[70.6 µM] | ? | 20µM* | i | 30%[87.6 µM]
CCc1noc(-c2cn(C3CCN(C(=O)c4cccc5[nH]ccc45)CC3)nn2)n1 | 5% | -26% | ? | -24% | i | 21%
Cc1cc(CN(C)Cc2cn(-c3cccc(F)c3)nc2-c2ccc(C)o2)n[nH]1 | -7% | -4% | 45µM* | ? | ? | 32%
COCCNC(=O)c1ccc(OC2CCN(C/C=C/c3ccc(F)cc3)CC2)c(Cl)c1 | -8% | ? | 45µM* | ? | i | ?
CC1(c2ccccc2)N(Cc2ccccc2)C(=O)OC12CCN(c1cccnc1)CC2 (stereo unspecified) | -24%[87.6 µM] | -2%[70.6 µM] | 71µM* | 89µM* | i | 4%[87.6 µM]
CC1(c2cccnc2)N(CC2CC2)C(=O)OC12CCN(C(=O)c1cccc(O)c1)CC2 (stereo unspecified) | -1%[87.6 µM] | -1%[70.6 µM] | i | 35µM* | i | 1%[87.6 µM]
C[S+](=O)([O-])N1CCc2nc(-c3ccccc3)nc(-c3ccc(Cl)cc3)c2C1 | 7% | 4% | -16% | -16% | i | 3%
CN1CCOc2c(C(=O)NCc3cccnc3)cc(-c3ccc(O)c(F)c3)cc21 | 0%[87.6 µM] | 0%[70.6 µM] | ? | ? | i | 7%[87.6 µM]
Cc1ccc(C(=O)N[C@H]2C[C@@H](c3nc(-c4ccc(C)cc4)no3)N(C)C2)cc1 | -5%[87.6 µM] | 2%[70.6 µM] | -1%[172 µM] | -13%[174 µM] | i | 0%[87.6 µM]
CNC(=O)c1cc(C)nc2onc(C3CCN([S+](=O)([O-])c4c(C)noc4C)CC3)c12 | . | . | i | -13% | . | .
Cc1nn(-c2ccc(C(C)(C)C)cc2)c(C)c1[C@@H]1C=C[C@@H](NC(=O)CC(C)(C)CC(=O)O)C1 | 0% | 1% | i | ? | ? | -1%
Cn1cc(CN2CCN(c3ccc(C#N)cn3)CC2)c(-c2ccccc2)n1 | 7% | 2% | 79µM* | ? | i | 19%
COc1cccc(C(=O)N2CCN(c3nccc(Nc4ccccc4Cl)n3)CC2)c1 | -5% | . | 35µM* | ? | . | 5%
CCNC(=O)N(C1CC1)C1CCOC2(CCN(C(=O)c3ccc(OC)nc3)CC2)C1 (stereo unspecified) | -8% | . | -4% | ? | . | 26%
O=C([C@@H]1CCCN1c1nccc(Nc2ccccc2Cl)n1)N1CCCC1 | 1%[12.5 µM] | . | ? | ? | . | 20%
O=C(CNC(=O)c1cccc(-c2ccc(C(F)(F)F)cc2)c1)NC1CCCC1 | 9%[12.5 µM] | . | ? | ? | . | -11%
Fc1ccccc1-c1noc(-c2nc(-c3ccc4c(c3)OCO4)no2)n1 | -10% | 5% | -5% | i | ? | -2%
CC(C)CNc1ccc2c(n1)C(C)(C(=O)NCc1ccco1)CN(Cc1ccccc1)C2 (stereo unspecified) | -22%[87.6 µM] | -17%[70.6 µM] | 50µM* | 40µM* | i | ?
COc1ccccc1-c1cccc(CN2CCC(NC(=O)c3ccccn3)CC2)c1 | 1% | . | ? | ? | . | -6%
SMILES | HEK293 viab | NPR1 antag | HEK cytotox | NIH3T3 tox | Luciferase inh | SNCA expr inh
COc1ccc(C(=O)N2CCCC2C(=O)N2CCCC(c3nc4ncccc4[nH]3)C2)cc1 (stereo unspecified) | -5% | . | 0% | i | . | -3%
O=C(C[C@@H]1CCNC[C@@H]1Cc1cc(-c2ccc(F)cc2)on1)Nc1nccs1 | -8%[87.6 µM] | -2%[70.6 µM] | 100µM* | 100µM* | i | -29%[87.6 µM]
O[C@@H]1C[C@@H](c2nc(-c3ccccc3)no2)N(Cc2cc3ccccc3o2)C1 | -2%[87.6 µM] | 2%[70.6 µM] | ? | ? | 40µM* | 146%[87.6 µM]
Cc1ccc2nc([C@H]3CCN(Cc4ccc(S(C)(=O)=O)cc4)C3)[nH]c2c1 | -5%[87.6 µM] | -17%[70.6 µM] | 79µM* | -26%[174 µM] | i | 3%[87.6 µM]
COc1cc(C(=O)N2CCN(c3cc(-c4ccc(Cl)cc4)[nH]n3)CC2)cc(OC)c1OC | 2% | ? | ? | 25µM* | i | -9%
COc1ccc(CN[C@H]2C[C@@H](Cc3cc(CN(C)c4ccccc4)on3)C2(C)C)cc1 | -23%[87.6 µM] | -30%[70.6 µM] | 28µM* | ? | i | ?
O=C(Cn1nc2c(cc1=O)CCCC2)N1CCc2c([nH]c3ccccc23)C1 | 8% | 1% | 3% | i | i | 30%
Cc1ccccc1C(=O)NC1CCN(c2cc(-c3ccc(Cl)cc3)[nH]n2)C1 (stereo unspecified) | -2% | -14% | ? | 40µM* | i | 3%
Cc1ccc([S+](=O)([O-])N2CCCC2C(=O)N2CCC(N3CCOCC3=O)CC2)cc1 (stereo unspecified) | 6% | . | -5% | 4% | . | 2%
OCc1cccc(-c2cc(-c3ccncc3)c3cncn3c2)c1 | 4%[87.6 µM] | -13%[70.6 µM] | 25µM* | 13µM* | i | -7%[87.6 µM]
COc1ccc(-c2cc(N3CCN(C(=O)Cc4ccc(Br)cc4)CC3)n[nH]2)cc1 | -7% | ? | 1% | i | i | 31%
COc1cccc([S+](=O)([O-])N2CCCC(C(=O)N3CCC(N4CCOCC4=O)CC3)C2)c1 (stereo unspecified) | 2% | . | -5% | -15% | . | -6%
O=C(N[C@H]1CO[C@H]2[C@@H]1OC[C@@H]2n1nnnc1-c1ccc2c(c1)OCO2)c1ccccc1 | -20%[87.6 µM] | ? | 79µM* | ? | i | 1%[87.6 µM]
CC(C)(C)OCC1CN(CCc2ccccc2)[S+](=O)([O-])c2cccnc2O1 (stereo unspecified) | . | . | ? | -32% | . | .
O=C(NCc1ccc(F)cc1)C1CCc2nnc(C3CCN([S+](=O)([O-])c4ccccc4Cl)CC3)n21 (stereo unspecified) | 7% | . | i | -3% | . | 5%
Cc1ccc2nc(C(C)NC(=O)c3cnc(-c4ccccn4)[nH]c3=O)[nH]c2c1 (stereo unspecified) | -12% | -1% | 25µM* | ? | i | -16%

High-throughput results (PubChem BioAssay)
